Test results taken from PubChem BioAssay AID1220 (Sanford-Burnham Center for Chemical Genomics, 2008).
Screen size: about 190,000 compounds; about 1,300 (0.68%) were called active. Only a selection was taken, and actives are over-represented in it overall. Unmarked numbers belong to inactive results. Cut-off read from the data, not from the text of the source: active = inhibition above about 50%; inactive = the rest.

Target: Mannose-6-phosphate isomerase (Homo sapiens) (UniProt P34949)
Test: human PMI inhibitors, high substrate, primary screen, biochemical, fluorescence intensity, high mannose 6-phosphate (AID 1220)
Settings: recombinant PMI enzyme, coupled fluorescence intensity; at 20 µM; stronger effect = higher value

Mannose-6-phosphate isomerase (Homo sapiens), sequence (P34949 whole entry, looked up): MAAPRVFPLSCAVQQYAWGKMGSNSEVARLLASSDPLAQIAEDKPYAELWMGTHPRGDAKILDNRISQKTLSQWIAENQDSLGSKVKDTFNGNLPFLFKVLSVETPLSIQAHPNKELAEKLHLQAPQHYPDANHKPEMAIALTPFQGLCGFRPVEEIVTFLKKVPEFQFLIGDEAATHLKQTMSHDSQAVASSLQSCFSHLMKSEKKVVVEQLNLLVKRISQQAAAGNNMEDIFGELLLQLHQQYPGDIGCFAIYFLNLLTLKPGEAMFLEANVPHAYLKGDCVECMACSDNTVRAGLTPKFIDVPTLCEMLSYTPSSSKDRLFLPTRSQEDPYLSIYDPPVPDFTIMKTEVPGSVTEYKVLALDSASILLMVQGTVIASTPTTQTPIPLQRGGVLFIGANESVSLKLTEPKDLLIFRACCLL

| Structure (SMILES) | inhibition |
| --- | --- |
| O=C(N=Nc1ccc(NOC(=O)c2ccccc2Br)cc1)c1ccccc1O | 65.2% (active) |
| O=C(CCNc1ccc(Cc2ccncc2)cc1)c1cccc([N+](=O)[O-])c1 | 47.7% |
| CCN(CC)P(=O)(Nc1ccccc1Br)c1ccc(N(C)C)cc1NC(=O)c1ccco1 (stereo not drawn) | 16.4% |
| COC(=O)c1ccc(C(=O)Nc2ccc(C(C)C)cc2N)cc1 | -2.9% |
| CC(C)C(=O)N(Cc1ccc(F)cc1)Cc1nc2ccccc2c(=O)[nH]1 | 4.6% |
| COc1cccc(N2CCN(c3ccc(S(=O)(=O)N4CCCC4)cc3)CC2)c1 | 18.6% |
| Nn1c(SCC(=O)NCc2ccccc2)nncc1=O | 11.9% |
| N#Cc1c(NCCN)nc(NCc2ccccc2)c2c1CCN(Cc1ccccc1)C2 | 52.6% (active) |
| Cc1cccc(NS(=O)(=O)c2ccc(Br)s2)n1 | -4.4% |
| COC(=O)N/N=C/c1cn(Cc2ccccc2Cl)c2ccccc12 | 16.8% |
| CCOc1ccc2nc(NS(=O)(=O)c3ccc4c(c3)n(C)c(=O)n4C)sc2c1 | -21% |
| COP(=O)(OC)c1nc(-c2ccccc2)oc1N1CCOCC1 | -10.4% |
| COCCCNC(=O)CCCCCNS(=O)(=O)c1ccc(Br)cc1 | -6.2% |
| Fc1ccc(COc2cccc(CNCc3ccncc3)c2)cc1 | -15.5% |
| CN=c1scc(-c2cccs2)n1/N=C/c1ccc(O)c(O)c1O | 34.6% |
| COc1ccc(Nc2nc(N)nc(CSc3nncn3C)n2)cc1 | 4.9% |
| CCc1ccc(NC(=S)N2CCCCCCC2)cc1 | -7.1% |
| COc1cc(/C=N/S(=O)(=O)CCc2ccccc2)cc(OC)c1O | 61.1% (active) |
| O=C(O)Cn1c2ccccc2c2ccccc21 | -2.4% |
| N#CC1=C2SCN(Cc3ccccc3)CN2C(=O)CC1c1ccccc1F (stereo not drawn) | 52.1% (active) |
| Cc1cc(Cl)ccc1NC(=O)Cn1cncn1 | 62.6% (active) |
| CC(C)C(=O)NC(Nc1cccc2cccnc12)C(Cl)(Cl)Cl (stereo not drawn) | 41.4% |
| CCc1ccc(C(=O)NN(C(=O)c2ccc(CC)cc2)C(C)(C)C)cc1 | 14.2% |
| O=C(/C=C/c1ccc(-c2ccccc2[N+](=O)[O-])o1)c1ccc(Br)cc1 | -32.8% |
| NC(=S)Nc1cc2ccccc2c2ccccc12 | 65.4% (active) |

| Structure (SMILES) | inhibition |
| --- | --- |
| CN(C)c1nc(-c2ccccc2)ncc1S(=O)(=O)c1ccccc1 | 14.6% |
| O=C1CC(=O)N(CCNc2ncc(C(F)(F)F)cc2Cl)C(=O)N1 | 2.4% |
| COc1ccc(-n2c(C)cc(/C=N/Nc3nnc(C)n3N)c2C)cc1 | -12.8% |
| CC(C)CN(Cc1c(O)ccc2ccccc12)CC(C)C | 68.8% (active) |
| CCOC(=O)COn1c(=O)c(=O)n(O)c2ccccc21 | 24.9% |
| O=C1c2ccccc2-n2c1nc1ccccc1c2=O | 50.7% (active) |
| O=C(COC(=O)c1ccncc1)Nc1cc(Cl)c(Cl)cc1Cl | 3.3% |
| Cn1c(-c2ccc(F)cc2)cnc1NCc1cc2c(cc1[N+](=O)[O-])OCO2 | 15.7% |
| COc1ccc(N2CC(NC(=O)NC(C)(C)C)CC2=O)cc1 (stereo not drawn) | 53.9% (active) |
| CCN1C/C(=C/c2ccc(OC)c(O)c2)C(=O)/C(=C/c2ccc(OC)c(O)c2)C1 | 36.6% |
| CC(C)C(=O)Nc1ccc2nn(-c3ccccc3)nc2c1 | -0.5% |
| c1ccc(Nc2cccc(Nc3ccccc3)c2)cc1 | 29.3% |
| CCOC(=O)C1(Cc2ccccc2C)CCCN(Cc2cc(OC)c(O)c(OC)c2)C1 (stereo not drawn) | 65.5% (active) |
| CCN(CC)c1ccc(C=Nc2ccccc2)c(O)c1 | 61.8% (active) |
| COC(=O)C/C=C/[C@@H](C)[C@@H](/C=N/OCC[C@@H]1C=C[C@H](OC(C)=O)[C@@H](COC(C)=O)O1)NS(=O)(=O)c1ccc(C)cc1 | -6.1% |
| CCNCc1ccc(OCc2ccccc2F)c(OC)c1 | -4.4% |
| Cc1cc(NC(=O)CCC(=O)N(CC(=O)NCC2CCCO2)Cc2ccc(F)cc2)no1 (stereo not drawn) | -6.3% |
| Cc1cccc(Nc2nc(-c3c(C)nc4ccccn34)cs2)c1 | 47% |
| Oc1ccc(/C=N/NC(=S)Nc2cccnc2)cc1O | 6.3% |
| Cc1ccc(NS(=O)(=O)Cc2ccccc2)nc1 | 16.5% |
| O=C1c2ccccc2C(=O)c2c1oc(C(F)(F)F)c2C(=O)c1ccccc1 | -32.9% |
| Cc1c(Cc2ccc3c(c2)OCO3)sc(NC(=O)c2ccccc2)c1C(N)=O | 2.7% |
| Clc1cccc(OCCn2cncn2)c1Cl | -4.8% |
| COc1ccc(C2=Nc3cccc4cccc(c34)N2)cc1 | 53.1% (active) |
| O=C(COC(=O)c1cccs1)Nc1cc(S(=O)(=O)N2CCOCC2)ccc1Cl | -2.3% |

| Structure (SMILES) | inhibition |
| --- | --- |
| Cc1cc2n(n1)SC(Nc1cccc3ccccc13)N2 (stereo not drawn) | 54.1% (active) |
| Cc1ccc(C(=O)OCC(=O)Nc2ccccc2C(F)(F)F)cc1S(=O)(=O)N1CCOCC1 | 3.2% |
| CC1=CC(=O)C(C(C)C)=C/C1=N/OC(=O)c1cccc([N+](=O)[O-])c1 | -0.5% |
| Cc1csc(/C(C#N)=N/O)n1 | 8.3% |
| Cc1ccc(S(=O)(=O)c2c(N)n(NC(=O)c3ccco3)c3nc4ccccc4nc23)cc1 | -41.3% |
| Fc1ccccc1N1CCN(c2nnnn2-c2ccccc2)CC1 | -2.8% |
| COC(=O)/C=C1\N/C(=N\c2nc(C)cc(C)n2)N(c2ccc(C)cc2)C1=O | -5.3% |
| O=C(N/N=C/c1cc([N+](=O)[O-])ccc1O)c1ccc2c(c1)OCCO2 | -16.7% |
| O=c1c2cc(Br)ccc2nc(-c2ccc([N+](=O)[O-])cc2)n1O | -16.5% |
| COc1ccc(Nc2n[nH]c(N)c2C(N)=O)cc1 | 1.4% |
| CCN1/C(=C/c2ccc3cc(C)ccc3[n+]2CC)Sc2ccccc21 | -14.4% |
| Cc1ccc2c(c1C)OC(=O)CC2(C)C | -5.5% |
| Nc1ncc(-n2cncn2)c(-c2ccc(Cl)cc2)n1 | 9.9% |
| COc1cc(SC)ccc1C(=O)Nc1ccc(Cl)cn1 | 2.4% |
| O=C1C2C3C=CC(CC3)C2C(=O)N1/N=C/c1c(O)ccc2ccccc12 (stereo not drawn) | 70.3% (active) |
| CC(C)N1CC=C2C(C#N)=C(N)C(C#N)(C#N)C(c3ccccc3)C2C1 (stereo not drawn) | 20.5% |
| Oc1ccc2ccccc2c1/C=N/c1nccs1 | 62% (active) |
| CCCOC1(NC(=O)c2ccccc2)C(C)=CC(=O)C=C1C | 55.4% (active) |
| CC1(C)CC(=O)C2=C(C1)Nc1cc(C(=O)c3ccccc3)ccc1NC2c1ccccn1 (stereo not drawn) | -4.3% |
| COC(=O)c1cn(CC(=O)NC2CCCCCC2)c2ccccc12 | 4.4% |
| CCC(CC)COC(=O)C(C#N)c1nc2ccccc2nc1N1CCN(CC)CC1 (stereo not drawn) | 17.2% |
| COCCOC(=O)C1=C(C)N=C2SCCC(=O)N2C1c1cccc(Br)c1 (stereo not drawn) | 1.8% |
| O=C(Nc1ccc(F)cc1)N1CCOCC1 | 1.9% |
| Cc1ccc(O)c(C(=O)c2cnn(-c3ccccc3)c2)c1 | 12.6% |
| CC(C)N(C(=O)CSc1nnc(CNc2ccc(F)cc2)o1)C(C)C | 17% |

| Structure (SMILES) | inhibition |
| --- | --- |
| COc1ccc(C(=O)/C=C/c2ccccc2)c(O)c1 | 5.8% |
| CN(C)C(=O)c1ccc2c(c1[N+](=O)[O-])C(=O)c1ccccc1C2=O | -16.2% |
| CCc1nc2ccccc2c(C(=O)Oc2cccc3cccnc23)c1C | 7.3% |
| COc1c(C)cccc1C(=O)NC(=S)Nc1ccc2c(c1)Cc1ccccc1-2 | 8.2% |
| CCCN(Cc1cc2ccc(C)cc2[nH]c1=O)C(=O)c1ccccn1 | 11% |
| CC(C)C(=O)NC(NC(=O)C(C)C)c1ccc([N+](=O)[O-])cc1 | -13.1% |
| COc1ccc(CCn2nnnc2C(CC(C)C)N2CCN(c3ncccn3)CC2)cc1OC (stereo not drawn) | 7.5% |
| O=C1CC(c2ccc(F)cc2)CC2=C1C=Nc1ccccc1N2 (stereo not drawn) | -4.8% |
| COc1ccc(S(=O)(=O)Nc2cc3c4c(oc3c3ccccc23)CC(C)(C)CC4=O)cc1 | 50.1% (active) |
| O=C(O)c1ccccc1/C=N/Nc1nc(N2CCCCC2)nc(N2CCCCC2)n1 | -0.2% |
| CCCOC(=O)c1ccc(Oc2c(-c3ccc(O)cc3O)n[nH]c2C)cc1 | 5.2% |
| O=c1[nH]c2cc([N+](=O)[O-])c(NCCO)c([N+](=O)[O-])c2[nH]1 | 3.7% |
| Cc1ccc(NS(=O)(=O)c2ccc3[nH]c(=O)c(=O)[nH]c3c2)cc1Cl | 14.3% |
| C=CCn1c(N)c(C(=O)Nc2ccc(C)c(C)c2)c2nc3ccccc3nc21 | 41.2% |
| CCOC(=O)N1CCN(S(=O)(=O)c2cccc3cccnc23)CC1 | -12.8% |
| Cc1ccc(OCC(O)CN2C(=O)NC(C)(C)C2=O)cc1 (stereo not drawn) | 5.5% |
| Clc1ccc(CCNc2nc3ccccc3s2)cc1 | 1.2% |
| Cc1ccc(S(=O)(=O)c2c(N)n(CCCO)c3nc4ccccc4nc23)cc1 | 8.6% |
| Cc1cc(N/N=C/c2ccc(O)cc2O)nc(-c2ccccc2O)n1 | 52.9% (active) |
| NS(=O)(=O)c1ccc(NCc2c(F)cccc2Cl)cc1 | 4.6% |
| CSc1ccccc1NC(=O)CN(C)CC(=O)Nc1ccccc1F | -13.9% |
| Cc1ccc(C(=O)OCC(=O)Nc2ccccc2)cc1NC(=O)c1ccco1 | -0.6% |
| Cc1oc(/N=C/c2c(O)ccc3ccccc23)c(C#N)c1C | 53.7% (active) |
